Experimental data: the supplement of paper PMC6411743
± gives the standard deviation of the averaged measurements. About 5,400 targets were measured; listed, in parts, are those with the largest changes and a random draw of the rest.

Compound: Nc1nc2c(ncn2[C@@H]2O[C@H](COP(=O)(O)OP(=O)(O)OP(=O)(O)O)[C@@H](O)[C@H]2O)c(=O)[nH]1 [guanosine triphosphate]
Assay: NP40-soluble protein abundance relative to vehicle (solubility fold change) (ratio); higher = more soluble protein in presence of GTP
How it was run: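 Crude Jurkat lysate, prepared by Dounce homogenisation, was exposed to eight concentrations from 0.1 to 10 mM for 10 min at room temperature and then 3 min at 37 °C. Solubilisation used 0.8% NP40 with benzonase for 60 min at 4 °C, followed by ultracentrifugation and TMT labelling of the supernatant for LC-MS/MS. After vsn normalisation of intensities, each value is the fold change against the detergent-processed vehicle within each replicate, across three independent experiments.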

Chain of UniProt O75400 (O75400 whole entry): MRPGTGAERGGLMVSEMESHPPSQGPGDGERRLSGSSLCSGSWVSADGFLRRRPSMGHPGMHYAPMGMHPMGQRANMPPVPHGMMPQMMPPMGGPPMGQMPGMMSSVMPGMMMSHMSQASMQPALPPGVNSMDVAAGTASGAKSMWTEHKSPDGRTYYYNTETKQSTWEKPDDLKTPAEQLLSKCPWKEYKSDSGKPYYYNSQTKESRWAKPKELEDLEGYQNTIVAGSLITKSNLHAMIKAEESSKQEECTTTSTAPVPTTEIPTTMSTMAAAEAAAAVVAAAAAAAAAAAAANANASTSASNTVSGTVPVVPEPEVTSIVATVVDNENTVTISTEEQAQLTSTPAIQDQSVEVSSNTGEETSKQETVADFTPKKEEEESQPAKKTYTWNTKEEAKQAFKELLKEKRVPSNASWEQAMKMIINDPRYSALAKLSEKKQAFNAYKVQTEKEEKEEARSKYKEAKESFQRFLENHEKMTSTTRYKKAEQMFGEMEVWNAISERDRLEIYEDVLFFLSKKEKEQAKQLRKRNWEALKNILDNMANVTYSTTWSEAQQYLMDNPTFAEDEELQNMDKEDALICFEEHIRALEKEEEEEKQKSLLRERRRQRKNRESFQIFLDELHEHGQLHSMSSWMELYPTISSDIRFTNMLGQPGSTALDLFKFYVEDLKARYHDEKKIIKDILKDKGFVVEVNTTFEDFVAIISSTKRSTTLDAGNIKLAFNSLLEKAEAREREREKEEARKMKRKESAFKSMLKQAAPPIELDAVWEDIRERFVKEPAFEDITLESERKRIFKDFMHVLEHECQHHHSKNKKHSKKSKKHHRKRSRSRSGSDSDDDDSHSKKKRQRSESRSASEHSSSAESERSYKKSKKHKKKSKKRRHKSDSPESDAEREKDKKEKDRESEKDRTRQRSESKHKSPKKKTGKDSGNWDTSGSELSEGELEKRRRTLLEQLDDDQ
Chain of UniProt P18065 (P18065 whole entry): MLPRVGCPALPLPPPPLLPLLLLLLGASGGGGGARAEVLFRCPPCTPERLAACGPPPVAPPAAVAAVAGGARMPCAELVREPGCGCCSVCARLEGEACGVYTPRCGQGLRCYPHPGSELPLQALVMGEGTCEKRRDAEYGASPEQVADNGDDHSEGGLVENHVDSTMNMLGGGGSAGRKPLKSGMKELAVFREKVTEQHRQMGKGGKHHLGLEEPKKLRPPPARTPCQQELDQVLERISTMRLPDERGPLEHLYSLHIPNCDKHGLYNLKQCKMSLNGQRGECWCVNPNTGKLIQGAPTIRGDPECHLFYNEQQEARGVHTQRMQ
Chain of UniProt P27144 (P27144 whole entry): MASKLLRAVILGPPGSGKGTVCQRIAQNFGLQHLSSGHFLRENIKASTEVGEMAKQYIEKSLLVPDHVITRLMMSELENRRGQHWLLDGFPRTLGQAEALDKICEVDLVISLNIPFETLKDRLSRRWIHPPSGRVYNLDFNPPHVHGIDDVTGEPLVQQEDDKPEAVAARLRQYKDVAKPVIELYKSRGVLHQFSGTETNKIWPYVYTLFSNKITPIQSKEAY
Chain of UniProt O43324 (O43324 whole entry): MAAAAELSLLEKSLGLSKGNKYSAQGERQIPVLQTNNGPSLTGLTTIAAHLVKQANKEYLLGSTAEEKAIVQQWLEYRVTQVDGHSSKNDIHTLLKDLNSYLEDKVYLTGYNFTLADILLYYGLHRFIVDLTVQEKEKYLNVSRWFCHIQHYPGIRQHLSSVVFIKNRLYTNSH
Chain of UniProt P16403 (P16403 whole entry): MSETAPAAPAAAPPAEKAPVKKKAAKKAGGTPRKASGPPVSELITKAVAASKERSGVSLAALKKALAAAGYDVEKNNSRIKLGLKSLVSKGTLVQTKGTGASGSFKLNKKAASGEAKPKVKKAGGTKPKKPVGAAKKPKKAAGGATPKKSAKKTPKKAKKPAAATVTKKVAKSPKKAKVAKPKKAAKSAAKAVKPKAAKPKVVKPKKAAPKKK
Chain of UniProt Q9BRQ6 (Q9BRQ6 whole entry, one chain of several): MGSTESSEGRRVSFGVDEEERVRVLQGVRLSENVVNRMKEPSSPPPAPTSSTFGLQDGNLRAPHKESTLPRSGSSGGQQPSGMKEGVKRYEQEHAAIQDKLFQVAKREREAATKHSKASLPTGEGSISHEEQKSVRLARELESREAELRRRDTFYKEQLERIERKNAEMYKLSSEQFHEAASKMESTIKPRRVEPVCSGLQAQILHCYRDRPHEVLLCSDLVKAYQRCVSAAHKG
Chain of UniProt P10515 (P10515 whole entry): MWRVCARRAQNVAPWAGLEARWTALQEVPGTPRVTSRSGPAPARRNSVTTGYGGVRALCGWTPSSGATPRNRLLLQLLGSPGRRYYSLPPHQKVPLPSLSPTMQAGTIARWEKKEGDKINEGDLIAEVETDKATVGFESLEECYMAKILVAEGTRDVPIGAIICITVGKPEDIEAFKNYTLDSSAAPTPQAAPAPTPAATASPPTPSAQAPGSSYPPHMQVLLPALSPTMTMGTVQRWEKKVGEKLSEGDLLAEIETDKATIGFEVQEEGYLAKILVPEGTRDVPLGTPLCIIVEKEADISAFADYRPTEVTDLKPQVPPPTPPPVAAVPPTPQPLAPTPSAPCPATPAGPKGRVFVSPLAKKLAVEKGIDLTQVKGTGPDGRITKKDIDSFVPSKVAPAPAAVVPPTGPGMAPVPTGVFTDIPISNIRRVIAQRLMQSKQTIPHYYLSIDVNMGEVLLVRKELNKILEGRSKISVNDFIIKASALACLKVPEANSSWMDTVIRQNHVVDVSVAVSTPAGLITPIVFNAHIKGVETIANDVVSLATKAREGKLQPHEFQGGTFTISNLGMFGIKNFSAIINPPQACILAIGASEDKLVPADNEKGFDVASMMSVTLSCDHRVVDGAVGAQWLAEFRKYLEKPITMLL
Chain of UniProt O43760 (O43760 whole entry): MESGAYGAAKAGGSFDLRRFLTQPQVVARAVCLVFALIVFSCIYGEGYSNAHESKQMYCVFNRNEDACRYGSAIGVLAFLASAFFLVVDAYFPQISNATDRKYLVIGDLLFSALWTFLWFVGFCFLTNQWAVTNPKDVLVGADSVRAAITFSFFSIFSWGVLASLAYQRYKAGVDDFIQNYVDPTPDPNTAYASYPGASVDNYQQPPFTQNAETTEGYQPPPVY
Chain of UniProt P50583 (P50583 whole entry): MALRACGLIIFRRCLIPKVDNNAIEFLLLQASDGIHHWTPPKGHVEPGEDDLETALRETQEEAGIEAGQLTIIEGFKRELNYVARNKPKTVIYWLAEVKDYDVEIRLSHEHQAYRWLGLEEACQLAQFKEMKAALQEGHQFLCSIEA
Chain of UniProt P16401 (P16401 whole entry): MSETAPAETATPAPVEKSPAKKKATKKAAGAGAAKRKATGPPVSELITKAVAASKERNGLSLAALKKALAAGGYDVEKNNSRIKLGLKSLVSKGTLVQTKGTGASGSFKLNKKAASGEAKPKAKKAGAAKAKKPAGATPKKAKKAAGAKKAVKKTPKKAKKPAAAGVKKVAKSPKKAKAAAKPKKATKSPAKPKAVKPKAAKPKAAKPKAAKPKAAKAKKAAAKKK
Chain of UniProt O43167 (O43167 whole entry): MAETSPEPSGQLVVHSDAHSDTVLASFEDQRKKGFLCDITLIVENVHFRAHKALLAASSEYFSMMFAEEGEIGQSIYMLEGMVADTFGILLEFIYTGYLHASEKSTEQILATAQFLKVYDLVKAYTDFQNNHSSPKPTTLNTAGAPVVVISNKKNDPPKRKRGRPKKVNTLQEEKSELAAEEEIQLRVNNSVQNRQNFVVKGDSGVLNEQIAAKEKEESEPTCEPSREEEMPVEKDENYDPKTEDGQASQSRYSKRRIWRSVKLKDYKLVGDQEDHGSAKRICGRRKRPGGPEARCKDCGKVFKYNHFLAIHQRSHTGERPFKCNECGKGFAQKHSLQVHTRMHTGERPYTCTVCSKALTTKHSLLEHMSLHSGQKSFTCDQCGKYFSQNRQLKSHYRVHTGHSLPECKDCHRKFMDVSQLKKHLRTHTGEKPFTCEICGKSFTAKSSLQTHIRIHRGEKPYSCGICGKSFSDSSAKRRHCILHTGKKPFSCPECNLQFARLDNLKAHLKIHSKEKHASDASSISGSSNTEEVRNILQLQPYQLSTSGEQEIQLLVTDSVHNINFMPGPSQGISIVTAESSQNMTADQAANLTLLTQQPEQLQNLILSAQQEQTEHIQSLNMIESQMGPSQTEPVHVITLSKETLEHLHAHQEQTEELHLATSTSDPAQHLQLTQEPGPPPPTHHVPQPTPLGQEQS
Chain of UniProt P09651 (P09651 whole entry): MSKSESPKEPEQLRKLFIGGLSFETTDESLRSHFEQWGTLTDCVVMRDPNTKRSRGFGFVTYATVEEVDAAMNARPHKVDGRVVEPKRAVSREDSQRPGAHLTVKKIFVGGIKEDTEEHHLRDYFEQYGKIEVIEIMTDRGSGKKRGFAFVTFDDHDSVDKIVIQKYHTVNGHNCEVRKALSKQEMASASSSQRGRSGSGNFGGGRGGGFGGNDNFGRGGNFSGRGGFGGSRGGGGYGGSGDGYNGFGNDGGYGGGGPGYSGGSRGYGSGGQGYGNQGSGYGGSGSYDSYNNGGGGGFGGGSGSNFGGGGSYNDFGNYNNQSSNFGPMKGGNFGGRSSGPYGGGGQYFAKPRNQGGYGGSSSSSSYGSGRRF
Chain of UniProt P00387 (P00387 whole entry): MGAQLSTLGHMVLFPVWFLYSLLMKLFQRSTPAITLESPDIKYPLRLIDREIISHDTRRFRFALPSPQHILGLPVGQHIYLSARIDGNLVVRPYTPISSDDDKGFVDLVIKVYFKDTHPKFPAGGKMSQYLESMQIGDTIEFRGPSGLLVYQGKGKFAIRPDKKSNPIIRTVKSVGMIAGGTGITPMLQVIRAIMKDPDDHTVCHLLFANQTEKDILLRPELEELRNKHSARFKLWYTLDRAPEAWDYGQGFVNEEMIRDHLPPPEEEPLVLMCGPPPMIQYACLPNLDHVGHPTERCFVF

UniProt P09651|P09651-2 was tested, and the NP40-soluble protein abundance (concentration: 0.1mM) was 1.03 ± 0.067, the NP40-soluble protein abundance (concentration: 0.5mM) was 1.11 ± 0.082 and the NP40-soluble protein abundance (concentration: 1mM) was 1.17 ± 0.11. The NP40-soluble protein abundance (concentration: 2mM) was 1.16 ± 0.065, the NP40-soluble protein abundance (concentration: 4mM) was 1.16 ± 0.08 and the NP40-soluble protein abundance (concentration: 6mM) was 1.22 ± 0.089. It also gave an NP40-soluble protein abundance (concentration: 8mM) of 1.3 ± 0.22 and an NP40-soluble protein abundance (concentration: 10mM) of 1.25 ± 0.16.

Target UniProt O43760|O43760-2 has an NP40-soluble protein abundance (concentration: 0.1mM) of 0.957 ± 0.086, an NP40-soluble protein abundance (concentration: 0.5mM) of 0.909 ± 0.12 and an NP40-soluble protein abundance (concentration: 1mM) of 0.911 ± 0.076. For the same target, the NP40-soluble protein abundance (concentration: 2mM) was 0.915 ± 0.083, the NP40-soluble protein abundance (concentration: 4mM) was 0.908 ± 0.088 and the NP40-soluble protein abundance (concentration: 6mM) was 0.852 ± 0.11. For the same target, the NP40-soluble protein abundance (concentration: 8mM) was 0.843 ± 0.15 and the NP40-soluble protein abundance (concentration: 10mM) was 0.884 ± 0.091.

UniProt P00387|P00387-2|P00387-3 gave an NP40-soluble protein abundance (concentration: 0.1mM) of 1.11 ± 0.13, an NP40-soluble protein abundance (concentration: 0.5mM) of 1.1 ± 0.14 and an NP40-soluble protein abundance (concentration: 1mM) of 0.945 ± 0.11. It also gave an NP40-soluble protein abundance (concentration: 2mM) of 0.947 ± 0.15, an NP40-soluble protein abundance (concentration: 4mM) of 0.938 ± 0.14 and an NP40-soluble protein abundance (concentration: 6mM) of 0.925 ± 0.14. For the same target, the NP40-soluble protein abundance (concentration: 8mM) was 0.882 ± 0.1 and the NP40-soluble protein abundance (concentration: 10mM) was 0.853 ± 0.14.

For IGFBP2 (UniProt P18065), the NP40-soluble protein abundance (concentration: 0.1mM) was 0.9 ± 0.042, the NP40-soluble protein abundance (concentration: 0.5mM) was 0.884 ± 0.053 and the NP40-soluble protein abundance (concentration: 1mM) was 0.983 ± 0.035. For the same target, the NP40-soluble protein abundance (concentration: 2mM) was 0.997 ± 0.043, the NP40-soluble protein abundance (concentration: 4mM) was 0.995 ± 0.028 and the NP40-soluble protein abundance (concentration: 6mM) was 0.934 ± 0.062. The NP40-soluble protein abundance (concentration: 8mM) was 1.02 ± 0.054 and the NP40-soluble protein abundance (concentration: 10mM) was 1.05 ± 0.087.

With DLAT (UniProt P10515) the NP40-soluble protein abundance (concentration: 0.1mM) was 1.11 ± 0.22, the NP40-soluble protein abundance (concentration: 0.5mM) was 1.28 ± 0.39 and the NP40-soluble protein abundance (concentration: 1mM) was 1.47 ± 0.56. For the same target, the NP40-soluble protein abundance (concentration: 2mM) was 1.85 ± 0.82, the NP40-soluble protein abundance (concentration: 4mM) was 2.12 ± 1.1 and the NP40-soluble protein abundance (concentration: 6mM) was 2.06 ± 1.1. It also gave an NP40-soluble protein abundance (concentration: 8mM) of 1.98 ± 0.98 and an NP40-soluble protein abundance (concentration: 10mM) of 1.91 ± 0.99.

J3QTA6|Q9BRQ6 (UniProt Q9BRQ6) was tested, and the NP40-soluble protein abundance (concentration: 0.1mM) was 1 ± 0.084, the NP40-soluble protein abundance (concentration: 0.5mM) was 1.01 ± 0.083 and the NP40-soluble protein abundance (concentration: 1mM) was 1.12 ± 0.14. It also gave an NP40-soluble protein abundance (concentration: 2mM) of 1.15 ± 0.054, an NP40-soluble protein abundance (concentration: 4mM) of 1.15 ± 0.09 and an NP40-soluble protein abundance (concentration: 6mM) of 1.16 ± 0.062. The NP40-soluble protein abundance (concentration: 8mM) was 1.22 ± 0.12 and the NP40-soluble protein abundance (concentration: 10mM) was 1.26 ± 0.21.

Work on UniProt P35606|P35606-2 yielded an NP40-soluble protein abundance (concentration: 0.1mM) of 1.04 ± 0.075, an NP40-soluble protein abundance (concentration: 0.5mM) of 1.07 ± 0.11 and an NP40-soluble protein abundance (concentration: 1mM) of 0.994 ± 0.089. For the same target, the NP40-soluble protein abundance (concentration: 2mM) was 1.04 ± 0.12, the NP40-soluble protein abundance (concentration: 4mM) was 1.04 ± 0.12 and the NP40-soluble protein abundance (concentration: 6mM) was 1.03 ± 0.12. It also gave an NP40-soluble protein abundance (concentration: 8mM) of 1.01 ± 0.097 and an NP40-soluble protein abundance (concentration: 10mM) of 0.984 ± 0.087.

Work on HIST1H1B (UniProt P16401) yielded an NP40-soluble protein abundance (concentration: 0.1mM) of 0.956 ± 0.023, an NP40-soluble protein abundance (concentration: 0.5mM) of 0.937 ± 0.02 and an NP40-soluble protein abundance (concentration: 1mM) of 1.09 ± 0.037. It also gave an NP40-soluble protein abundance (concentration: 2mM) of 1.15 ± 0.014, an NP40-soluble protein abundance (concentration: 4mM) of 1.22 ± 0.042 and an NP40-soluble protein abundance (concentration: 6mM) of 1.272 ± 0.012. The NP40-soluble protein abundance (concentration: 8mM) was 1.22 ± 0.039 and the NP40-soluble protein abundance (concentration: 10mM) was 1.73 ± 0.19.

With AK4 (UniProt P27144) the NP40-soluble protein abundance (concentration: 0.1mM) was 0.983 ± 0.072, the NP40-soluble protein abundance (concentration: 0.5mM) was 0.887 ± 0.088 and the NP40-soluble protein abundance (concentration: 1mM) was 1.03 ± 0.042. The NP40-soluble protein abundance (concentration: 2mM) was 1 ± 0.075, the NP40-soluble protein abundance (concentration: 4mM) was 1.03 ± 0.11 and the NP40-soluble protein abundance (concentration: 6mM) was 0.987 ± 0.11. It also gave an NP40-soluble protein abundance (concentration: 8mM) of 0.975 ± 0.16 and an NP40-soluble protein abundance (concentration: 10mM) of 0.983 ± 0.11.

EEF1E1 (UniProt O43324) was tested, and the NP40-soluble protein abundance (concentration: 0.1mM) was 1.05 ± 0.28, the NP40-soluble protein abundance (concentration: 0.5mM) was 0.987 ± 0.27 and the NP40-soluble protein abundance (concentration: 1mM) was 1.24 ± 0.41. For the same target, the NP40-soluble protein abundance (concentration: 2mM) was 1.43 ± 0.46, the NP40-soluble protein abundance (concentration: 4mM) was 1.41 ± 0.44 and the NP40-soluble protein abundance (concentration: 6mM) was 1.39 ± 0.45. It also gave an NP40-soluble protein abundance (concentration: 8mM) of 1.22 ± 0.39 and an NP40-soluble protein abundance (concentration: 10mM) of 1.31 ± 0.55.

Work on UniProt O75400|O75400-2|O75400-3 yielded an NP40-soluble protein abundance (concentration: 0.1mM) of 1.02 ± 0.05, an NP40-soluble protein abundance (concentration: 0.5mM) of 1.11 ± 0.036 and an NP40-soluble protein abundance (concentration: 1mM) of 1.23 ± 0.083. For the same target, the NP40-soluble protein abundance (concentration: 2mM) was 1.25 ± 0.076, the NP40-soluble protein abundance (concentration: 4mM) was 1.37 ± 0.21 and the NP40-soluble protein abundance (concentration: 6mM) was 1.52 ± 0.24. For the same target, the NP40-soluble protein abundance (concentration: 8mM) was 1.81 ± 0.37 and the NP40-soluble protein abundance (concentration: 10mM) was 1.89 ± 0.41.

Target ZBTB24 (UniProt O43167) has an NP40-soluble protein abundance (concentration: 0.1mM) of 1.09 ± 0.18, an NP40-soluble protein abundance (concentration: 0.5mM) of 1.09 ± 0.2 and an NP40-soluble protein abundance (concentration: 1mM) of 1.02 ± 0.21. The NP40-soluble protein abundance (concentration: 2mM) was 1.05 ± 0.2, the NP40-soluble protein abundance (concentration: 4mM) was 1.06 ± 0.24 and the NP40-soluble protein abundance (concentration: 6mM) was 0.976 ± 0.11. It also gave an NP40-soluble protein abundance (concentration: 8mM) of 1 ± 0.053 and an NP40-soluble protein abundance (concentration: 10mM) of 1.08 ± 0.14.

With NUDT2 (UniProt P50583) the NP40-soluble protein abundance (concentration: 0.1mM) was 0.93 ± 0.17, the NP40-soluble protein abundance (concentration: 0.5mM) was 0.902 ± 0.14 and the NP40-soluble protein abundance (concentration: 1mM) was 0.884 ± 0.15. For the same target, the NP40-soluble protein abundance (concentration: 2mM) was 0.877 ± 0.15, the NP40-soluble protein abundance (concentration: 4mM) was 1.8 ± 0.49 and the NP40-soluble protein abundance (concentration: 6mM) was 1.24 ± 0.23. For the same target, the NP40-soluble protein abundance (concentration: 8mM) was 1.48 ± 0.34 and the NP40-soluble protein abundance (concentration: 10mM) was 1.16 ± 0.26.

Target UniProt O95793|O95793-2 has an NP40-soluble protein abundance (concentration: 0.1mM) of 0.997 ± 0.045, an NP40-soluble protein abundance (concentration: 0.5mM) of 1.02 ± 0.044 and an NP40-soluble protein abundance (concentration: 1mM) of 1.1 ± 0.079. For the same target, the NP40-soluble protein abundance (concentration: 2mM) was 1.18 ± 0.076, the NP40-soluble protein abundance (concentration: 4mM) was 1.33 ± 0.11 and the NP40-soluble protein abundance (concentration: 6mM) was 1.42 ± 0.13. The NP40-soluble protein abundance (concentration: 8mM) was 1.54 ± 0.2 and the NP40-soluble protein abundance (concentration: 10mM) was 1.82 ± 0.31.

For HIST1H1C (UniProt P16403), the NP40-soluble protein abundance (concentration: 0.1mM) was 0.984 ± 0.038, the NP40-soluble protein abundance (concentration: 0.5mM) was 1.11 ± 0.074 and the NP40-soluble protein abundance (concentration: 1mM) was 1.18 ± 0.072. The NP40-soluble protein abundance (concentration: 2mM) was 1.22 ± 0.048, the NP40-soluble protein abundance (concentration: 4mM) was 1.23 ± 0.096 and the NP40-soluble protein abundance (concentration: 6mM) was 1.38 ± 0.074. It also gave an NP40-soluble protein abundance (concentration: 8mM) of 1.26 ± 0.1 and an NP40-soluble protein abundance (concentration: 10mM) of 1.78 ± 0.15.
